Many of the other results were omitted from the sample, so the strongest signals are more common in it than they were.
Assays:
Test in all cases: glycan array binding signal (z-score within array); higher = stronger binding
Settings in all cases: glycan notation: IUPAC condensed, linker removed; mutation: D224N
[1] = target: Fuc(a1-2)Gal(b1-3)GlcNAc(b1-2)Man(a1-3)[Fuc(a1-2)Gal(b1-3)GlcNAc(b1-2)Man(a1-6)]Man(b1-4)GlcNAc(b1-4)GlcNAc
Procedure, shortened: (§1)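 Columns mapping to the same glycan were averaged after glycan names were converted to IUPAC-condensed notation. The data come from 3228 arrays in the Consortium for Functional Glycomics database, limited to those with an available protein sequence. Binding is reported as a within-array Z-score averaged across arrays of one protein sequence and across linkers.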

[2] = target: Fuc(a1-2)Gal(b1-3)GlcNAc(b1-3)[Neu5Ac(a2-6)Gal(b1-4)GlcNAc(b1-6)]Gal(b1-4)Glc
Procedure, shortened: as §1

[3] = target: Fuc(a1-2)Gal(b1-3)GlcNAc6S
Procedure, shortened: as §1

[4] = target: Fuc(a1-2)Gal(b1-4)GlcNAc(b1-3)GalNAc
Procedure, shortened: as §1

[5] = target: Fuc(a1-2)Gal(b1-4)GlcNAc(b1-3)[Fuc(a1-2)Gal(b1-4)GlcNAc(b1-6)]GalNAc
Procedure, shortened: as §1

[6] = target: Fuc(a1-2)[Gal(a1-3)]Gal(b1-3)GalNAc
Procedure, shortened: as §1

[7] = target: Fuc(a1-2)[GalNAc(a1-3)]Gal(b1-3)GlcNAc
Procedure, shortened: as §1

[8] = target: Fuc(a1-2)[GalNAc(a1-3)]Gal(b1-4)GlcNAc(b1-3)Gal(b1-4)GlcNAc(b1-3)Gal(b1-4)GlcNAc
Procedure, shortened: as §1

[9] = target: Fuc(a1-3)[Gal(b1-4)]Glc6S
Procedure, shortened: as §1

[10] = target: Fuc(a1-3)[Gal(b1-4)]GlcNAc(b1-2)Man(a1-3)[Fuc(a1-3)[Gal(b1-4)]GlcNAc(b1-2)Man(a1-6)]Man(b1-4)GlcNAc(b1-4)[Fuc(a1-6)]GlcNAc
Procedure, shortened: as §1

[11] = target: Fuc(a1-3)[Gal(b1-4)]GlcNAc(b1-3)Gal(b1-4)[Fuc(a1-3)]GlcNAc(b1-3)Gal(b1-4)[Fuc(a1-3)]GlcNAc
Procedure, shortened: as §1

[12] = target: Fuc(a1-3)[Gal(b1-4)]GlcNAc(b1-6)GalNAc
Procedure, shortened: as §1

Gal(a1-2)Gal = target: Gal(a1-2)Gal
Procedure, shortened: as §1

Gal(a1-3)GalNAc = target: Gal(a1-3)GalNAc
Procedure, shortened: as §1

Gal(b1-3)GlcNAc(b1-2)Man = target: Gal(b1-3)GlcNAc(b1-2)Man
Procedure, shortened: as §1

[13] = target: Gal(b1-3)GlcNAc(b1-3)Gal(b1-4)GlcNAc(b1-6)[Gal(b1-3)GlcNAc(b1-3)]Gal(b1-4)Glc
Procedure, shortened: as §1

[14] = target: Gal(b1-4)GlcNAc(b1-3)Gal(b1-4)GlcNAc(b1-2)[Gal(b1-4)GlcNAc(b1-3)Gal(b1-4)GlcNAc(b1-6)]Man(a1-6)[Gal(b1-4)GlcNAc(b1-3)Gal(b1-4)GlcNAc(b1-2)Man(a1-3)]Man(b1-4)GlcNAc(b1-4)GlcNAc
Procedure, shortened: as §1

[15] = target: Gal(b1-4)GlcNAc(b1-3)Gal(b1-4)GlcNAc(b1-3)Gal(b1-4)GlcNAc(b1-3)Gal(b1-4)GlcNAc(b1-2)Man(a1-3)[Gal(b1-4)GlcNAc(b1-3)Gal(b1-4)GlcNAc(b1-3)Gal(b1-4)GlcNAc(b1-3)Gal(b1-4)GlcNAc(b1-2)Man(a1-6)]Man(b1-4)GlcNAc(b1-4)[Fuc(a1-6)]GlcNAc
Procedure, shortened: as §1

[16] = target: Gal(b1-4)GlcNAc(b1-3)Gal(b1-4)GlcNAc(b1-3)Gal(b1-4)GlcNAc(b1-3)Gal(b1-4)GlcNAc(b1-3)Gal(b1-4)GlcNAc(b1-2)Man(a1-3)[Gal(b1-4)GlcNAc(b1-3)Gal(b1-4)GlcNAc(b1-3)Gal(b1-4)GlcNAc(b1-3)Gal(b1-4)GlcNAc(b1-3)Gal(b1-4)GlcNAc(b1-2)Man(a1-6)]Man(b1-4)GlcNAc(b1-4)GlcNAc
Procedure, shortened: as §1

[17] = target: Gal3S(b1-4)[Fuc(a1-3)]Glc6S
Procedure, shortened: as §1

Gal3S6S(b1-4)GlcNAc = target: Gal3S6S(b1-4)GlcNAc
Procedure, shortened: as §1

Gal6S(b1-4)Glc6S = target: Gal6S(b1-4)Glc6S
Procedure, shortened: as §1

[18] = target: Glc(a1-4)Glc(a1-4)Glc(a1-4)Glc
Procedure, shortened: as §1

[19] = target: GlcNAc(a1-4)Gal(b1-4)GlcNAc
Procedure, shortened: as §1

[20] = target: GlcNAc(a1-4)Gal(b1-4)GlcNAc(b1-3)Gal(b1-4)GlcNAc(b1-3)Gal(b1-4)GlcNAc
Procedure, shortened: as §1

[21] = target: GlcNAc(a1-4)Gal(b1-4)GlcNAc(b1-3)Gal(b1-4)[Fuc(a1-3)]GlcNAc(b1-3)Gal(b1-4)[Fuc(a1-3)]GlcNAc
Procedure, shortened: as §1

[22] = target: GlcNAc(b1-3)Gal(b1-4)GlcNAc(b1-3)Gal(b1-4)GlcNAc(b1-2)Man(a1-3)[GlcNAc(b1-3)Gal(b1-4)GlcNAc(b1-3)Gal(b1-4)GlcNAc(b1-2)Man(a1-6)]Man(b1-4)GlcNAc(b1-4)GlcNAc
Procedure, shortened: as §1

[23] = target: GlcNAc(b1-3)Gal(b1-4)GlcNAc(b1-3)Gal(b1-4)GlcNAc(b1-2)[GlcNAc(b1-3)Gal(b1-4)GlcNAc(b1-3)Gal(b1-4)GlcNAc(b1-6)]Man(a1-6)[GlcNAc(b1-3)Gal(b1-4)GlcNAc(b1-3)Gal(b1-4)GlcNAc(b1-2)Man(a1-3)]Man(b1-4)GlcNAc(b1-4)[Fuc(a1-6)]GlcNAc
Procedure, shortened: as §1

[24] = target: GlcNAc(b1-3)Gal(b1-4)GlcNAc(b1-3)Gal(b1-4)GlcNAc(b1-3)Gal(b1-4)GlcNAc(b1-2)Man(a1-3)[GlcNAc(b1-3)Gal(b1-4)GlcNAc(b1-3)Gal(b1-4)GlcNAc(b1-3)Gal(b1-4)GlcNAc(b1-2)Man(a1-6)]Man(b1-4)GlcNAc(b1-4)[Fuc(a1-6)]GlcNAc
Procedure, shortened: as §1

[25] = target: GlcNAc(b1-3)Gal(b1-4)GlcNAc(b1-3)Gal(b1-4)GlcNAc(b1-3)Gal(b1-4)GlcNAc(b1-3)Gal(b1-4)GlcNAc(b1-2)Man(a1-3)[GlcNAc(b1-3)Gal(b1-4)GlcNAc(b1-3)Gal(b1-4)GlcNAc(b1-3)Gal(b1-4)GlcNAc(b1-3)Gal(b1-4)GlcNAc(b1-2)Man(a1-6)]Man(b1-4)GlcNAc(b1-4)GlcNAc
Procedure, shortened: as §1

[26] = target: GlcNAc(b1-3)Gal(b1-4)GlcNAc(b1-6)[GlcNAc(b1-3)Gal(b1-3)]GalNAc
Procedure, shortened: as §1

[27] = target: GlcNAc(b1-4)[GlcNAc(b1-6)]GalNAc
Procedure, shortened: as §1

[28] = target: Kdn(a2-3)Gal(b1-4)[Fuc(a1-3)]GlcNAc
Procedure, shortened: as §1

[29] = target: Man(a1-2)Man(a1-2)Man(a1-6)[Man(a1-3)]Man
Procedure, shortened: as §1

Man(a1-3)[Man(a1-6)]Man = target: Man(a1-3)[Man(a1-6)]Man
Procedure, shortened: as §1

[30] = target: Man(a1-3)[Man(a1-6)]Man(a1-6)[Man(a1-3)]Man
Procedure, shortened: as §1

[31] = target: Neu5Ac(a2-3)Gal(b1-4)GlcNAc(b1-3)Gal
Procedure, shortened: as §1

[32] = target: Neu5Ac(a2-3)Gal(b1-4)GlcNAc(b1-3)Gal(b1-4)[Fuc(a1-3)]GlcNAc
Procedure, shortened: as §1

[33] = target: Neu5Ac(a2-3)Gal(b1-4)GlcNAc(b1-3)[Neu5Ac(a2-3)Gal(b1-4)GlcNAc(b1-6)]GalNAc
Procedure, shortened: as §1

[34] = target: Neu5Ac(a2-3)Gal(b1-4)[Fuc(a1-3)]GlcNAc(b1-3)Gal(b1-4)GlcNAc
Procedure, shortened: as §1

[35] = target: Neu5Ac(a2-3)Gal(b1-4)[Fuc(a1-3)]GlcNAc(b1-6)[Neu5Ac(a2-3)Gal(b1-3)]GalNAc
Procedure, shortened: as §1

[36] = target: Neu5Ac(a2-3)Gal6S(b1-4)[Fuc(a1-3)]GlcNAc
Procedure, shortened: as §1

[37] = target: Neu5Ac(a2-6)Gal(b1-4)GlcNAc(b1-2)Man(a1-3)Man(b1-4)GlcNAc(b1-4)GlcNAc
Procedure, shortened: as §1

[38] = target: Neu5Ac(a2-6)Gal(b1-4)GlcNAc(b1-2)Man(a1-6)[Man(a1-3)]Man(b1-4)GlcNAc(b1-4)GlcNAc
Procedure, shortened: as §1

[39] = target: Neu5Ac(a2-6)Gal(b1-4)GlcNAc(b1-3)Gal(b1-4)GlcNAc(b1-2)Man(a1-3)[Neu5Ac(a2-6)Gal(b1-4)GlcNAc(b1-3)Gal(b1-4)GlcNAc(b1-2)Man(a1-6)]GalNAc
Procedure, shortened: as §1

[40] = target: Neu5Ac(a2-6)Gal(b1-4)GlcNAc(b1-3)Gal(b1-4)GlcNAc(b1-3)Gal(b1-4)GlcNAc(b1-2)Man(a1-3)[Neu5Ac(a2-6)Gal(b1-4)GlcNAc(b1-3)Gal(b1-4)GlcNAc(b1-3)Gal(b1-4)GlcNAc(b1-2)Man(a1-6)]GalNAc
Procedure, shortened: as §1

[41] = target: Neu5Ac(a2-6)Gal(b1-4)GlcNAc(b1-3)GalNAc
Procedure, shortened: as §1

[42] = target: Neu5Ac(a2-8)Neu5Ac(a2-3)Gal(b1-4)Glc
Procedure, shortened: as §1

[43] = target: Neu5Ac(a2-8)Neu5Ac(a2-8)Neu5Ac(a2-3)Gal(b1-4)Glc
Procedure, shortened: as §1

[44] = target: Neu5Ac(a2-8)Neu5Ac(a2-8)Neu5Ac(a2-3)[GalNAc(b1-4)]Gal(b1-4)Glc
Procedure, shortened: as §1

B1: a L Fucosidase (Thermotoga maritima) (protein)
chain: MASMKPRYKPDWESLREHTVPKWFDKAKFGIFIHWGIYSVPGWATPTGELGKVPMDAWFFQNPYAEWYENSLRIKESPTWEYHVKTYGENFEYEKFADLFTAEKWDPQEWADLFKKAGAKYVIPTTKHHDGFCLWGTKYTDFNSVKRGPKRDLVGDLAKAVREAGLRFGVYYSGGLDWRFTTEPIRYPEDLSYIRPNTYEYADYAYKQVMELVDLYLPDVLWNNMGWPEKGKEDLKYLFAYYYNKHPEGSVNDRWGVPHWDFKTAEYHVNYPGDLPGYKWEFTRGIGLSFGYNRNEGPEHMLSVEQLVYTLVDVVSKGGNLLLNVGPKGDGTIPDLQKERLLGLGEWLRKYGDAIYGTSVWERCCAKTEDGTEIRFTRKCNRIFVIFLGIPTGEKIVIEDLNLSAGTVRHFLTGERLSFKNVGKNLEITVPKKLLETDSITLVLEAVEE
glycan array binding signal (z-score) [1]: 0.227 | glycan array binding signal (z-score) [2]: -0.742 | glycan array binding signal (z-score) [3]: -0.396 | glycan array binding signal (z-score) [4]: 0.144 | glycan array binding signal (z-score) [5]: 0.657 | glycan array binding signal (z-score) [6]: -0.35 | glycan array binding signal (z-score) [7]: 2.8 | glycan array binding signal (z-score) [8]: 0.201 | glycan array binding signal (z-score) [9]: 2.33 | glycan array binding signal (z-score) [10]: 1.05 | glycan array binding signal (z-score) [11]: 0.062 | glycan array binding signal (z-score) [12]: -0.2 | glycan array binding signal (z-score) (Gal(a1-2)Gal): -0.446 | glycan array binding signal (z-score) (Gal(a1-3)GalNAc): -0.41 | glycan array binding signal (z-score) (Gal(b1-3)GlcNAc(b1-2)Man): 0.366 | glycan array binding signal (z-score) [13]: -0.509 | glycan array binding signal (z-score) [14]: 1.93 | glycan array binding signal (z-score) [15]: 0.731 | glycan array binding signal (z-score) [16]: 0.594 | glycan array binding signal (z-score) [17]: 0.443 | glycan array binding signal (z-score) (Gal3S6S(b1-4)GlcNAc): 1.33 | glycan array binding signal (z-score) (Gal6S(b1-4)Glc6S): -0.426 | glycan array binding signal (z-score) [18]: 2.84 | glycan array binding signal (z-score) [19]: -0.293 | glycan array binding signal (z-score) [20]: 0.079 | glycan array binding signal (z-score) [21]: 0.08 | glycan array binding signal (z-score) [22]: 0.079 | glycan array binding signal (z-score) [23]: 0.296 | glycan array binding signal (z-score) [24]: 3.94 | glycan array binding signal (z-score) [25]: -0.204 | glycan array binding signal (z-score) [26]: 1.65 | glycan array binding signal (z-score) [27]: -0.289 | glycan array binding signal (z-score) [28]: 0.051 | glycan array binding signal (z-score) [29]: -0.125 | glycan array binding signal (z-score) (Man(a1-3)[Man(a1-6)]Man): 0.332 | glycan array binding signal (z-score) [30]: 0.223 | glycan array binding signal (z-score) [31]: -0.187 | glycan array binding signal (z-score) [32]: 1.75 | glycan array binding signal (z-score) [33]: 0.483 | glycan array binding signal (z-score) [34]: 1.9 | glycan array binding signal (z-score) [35]: 2.83 | glycan array binding signal (z-score) [36]: -0.732 | glycan array binding signal (z-score) [37]: 1.99 | glycan array binding signal (z-score) [38]: 0.081 | glycan array binding signal (z-score) [39]: 2.02 | glycan array binding signal (z-score) [40]: 10.5 | glycan array binding signal (z-score) [41]: 1.83 | glycan array binding signal (z-score) [42]: -0.893 | glycan array binding signal (z-score) [43]: 0.654 | glycan array binding signal (z-score) [44]: 0.362

— the supplement of paper PMC8728848
